The full data set covers some 7,900 targets. This sample favours those with a hit. About 0.6% of all pairs of compound and target were hits. Unmarked numbers belong to inactive results.
How the values were obtained:
Assay in all cases: log2 fold change, soluble protein after heating vs DMSO (PISA); higher = thermal stabilisation; K562 cells, 10 uM, 30 min; active = over 0.2 and 3.5 SD of the protein, either way, in both replicates (recomputed)
ZEB2 = ZEB2 (UniProt O60315)
In short: (§1)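 Thermal stability values are relative to control samples and come from duplicates. They are expressed as log2 fold changes. For measurement, K562 cells (2×10^6 cells/mL) received 10 μM compound for 30 min, and aliquots were heated for 3 min over 48°C-58°C, pooled, and extracted at 4°C in PBS with 0.5% NP-40. Soluble protein, the supernatant after 21,000xg for 90 min, was quantified by TMTpro 16plex LC-MS/MS with equalised channel sums.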

ZER1 = ZER1 (UniProt Q7Z7L7)
In short: as §1

ZFAND5 = ZFAND5 (UniProt O76080)
In short: as §1

ZFAND6 = ZFAND6 (UniProt Q6FIF0)
In short: as §1

ZFP91 = ZFP91 (UniProt Q96JP5)
In short: as §1

ZFPL1 = ZFPL1 (UniProt O95159)
In short: as §1

ZMAT2 = ZMAT2 (UniProt Q96NC0)
In short: as §1

ZMYM1 = ZMYM1 (UniProt Q5SVZ6)
In short: as §1

ZMYM3 = ZMYM3 (UniProt Q14202)
In short: as §1

ZNF143 = ZNF143 (UniProt P52747)
In short: as §1

Sequence of ZFAND6 (Q6FIF0 whole entry, looked up): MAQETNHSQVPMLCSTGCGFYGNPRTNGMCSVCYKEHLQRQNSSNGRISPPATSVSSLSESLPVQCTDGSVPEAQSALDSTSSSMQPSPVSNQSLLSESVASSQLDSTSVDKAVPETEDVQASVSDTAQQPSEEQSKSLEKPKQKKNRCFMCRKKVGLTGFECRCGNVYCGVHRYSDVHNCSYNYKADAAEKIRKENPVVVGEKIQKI
Sequence of ZFP91 (Q96JP5 whole entry, looked up): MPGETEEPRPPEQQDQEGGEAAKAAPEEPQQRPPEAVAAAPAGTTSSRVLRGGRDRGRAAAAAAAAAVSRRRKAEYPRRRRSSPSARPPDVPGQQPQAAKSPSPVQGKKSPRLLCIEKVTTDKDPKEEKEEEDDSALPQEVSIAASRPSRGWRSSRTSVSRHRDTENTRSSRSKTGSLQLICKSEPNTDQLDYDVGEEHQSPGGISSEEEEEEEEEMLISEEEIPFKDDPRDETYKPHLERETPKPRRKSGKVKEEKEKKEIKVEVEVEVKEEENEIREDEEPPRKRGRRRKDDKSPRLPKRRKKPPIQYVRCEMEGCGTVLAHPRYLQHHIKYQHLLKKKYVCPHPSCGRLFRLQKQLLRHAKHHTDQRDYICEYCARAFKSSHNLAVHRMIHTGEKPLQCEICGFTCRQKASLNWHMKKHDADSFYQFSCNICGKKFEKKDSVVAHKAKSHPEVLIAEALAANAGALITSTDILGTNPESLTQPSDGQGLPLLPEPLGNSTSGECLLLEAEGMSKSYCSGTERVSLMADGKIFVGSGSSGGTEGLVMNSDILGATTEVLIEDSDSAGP
Sequence of ZMYM3 (Q14202 whole entry, looked up): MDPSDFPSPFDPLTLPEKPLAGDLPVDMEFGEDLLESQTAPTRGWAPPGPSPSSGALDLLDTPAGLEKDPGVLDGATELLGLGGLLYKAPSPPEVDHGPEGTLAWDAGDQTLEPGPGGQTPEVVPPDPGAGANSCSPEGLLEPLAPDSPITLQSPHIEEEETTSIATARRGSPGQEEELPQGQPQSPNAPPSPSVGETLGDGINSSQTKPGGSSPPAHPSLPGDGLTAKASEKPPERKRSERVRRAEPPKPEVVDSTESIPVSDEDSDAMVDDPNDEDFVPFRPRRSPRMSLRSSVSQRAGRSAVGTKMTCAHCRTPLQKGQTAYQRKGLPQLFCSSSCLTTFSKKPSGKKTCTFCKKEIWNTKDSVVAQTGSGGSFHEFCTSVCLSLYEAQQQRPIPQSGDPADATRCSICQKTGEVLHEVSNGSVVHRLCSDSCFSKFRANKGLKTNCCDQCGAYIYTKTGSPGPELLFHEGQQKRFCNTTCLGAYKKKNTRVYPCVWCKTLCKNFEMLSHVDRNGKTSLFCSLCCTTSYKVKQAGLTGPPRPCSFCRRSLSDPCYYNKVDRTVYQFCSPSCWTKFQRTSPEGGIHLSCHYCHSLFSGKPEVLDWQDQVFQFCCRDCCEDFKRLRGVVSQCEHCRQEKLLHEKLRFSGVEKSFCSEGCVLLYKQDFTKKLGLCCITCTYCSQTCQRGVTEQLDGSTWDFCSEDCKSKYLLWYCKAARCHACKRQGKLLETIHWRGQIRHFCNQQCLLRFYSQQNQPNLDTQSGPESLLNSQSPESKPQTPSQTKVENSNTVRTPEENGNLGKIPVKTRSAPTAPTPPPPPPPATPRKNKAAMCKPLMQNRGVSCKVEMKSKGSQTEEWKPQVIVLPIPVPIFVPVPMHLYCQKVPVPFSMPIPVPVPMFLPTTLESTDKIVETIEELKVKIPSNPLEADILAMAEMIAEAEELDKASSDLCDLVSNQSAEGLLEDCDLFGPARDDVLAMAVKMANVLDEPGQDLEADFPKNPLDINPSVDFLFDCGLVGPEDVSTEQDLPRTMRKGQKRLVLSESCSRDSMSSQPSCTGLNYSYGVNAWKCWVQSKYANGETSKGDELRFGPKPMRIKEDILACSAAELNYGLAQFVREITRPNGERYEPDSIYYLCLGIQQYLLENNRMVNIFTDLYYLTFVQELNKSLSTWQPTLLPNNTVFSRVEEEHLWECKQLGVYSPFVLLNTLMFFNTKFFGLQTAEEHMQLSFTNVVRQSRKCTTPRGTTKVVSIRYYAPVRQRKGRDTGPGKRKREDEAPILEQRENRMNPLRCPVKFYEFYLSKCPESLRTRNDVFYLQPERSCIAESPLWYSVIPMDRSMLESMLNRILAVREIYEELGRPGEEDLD
Sequence of ZER1 (Q7Z7L7 whole entry, looked up): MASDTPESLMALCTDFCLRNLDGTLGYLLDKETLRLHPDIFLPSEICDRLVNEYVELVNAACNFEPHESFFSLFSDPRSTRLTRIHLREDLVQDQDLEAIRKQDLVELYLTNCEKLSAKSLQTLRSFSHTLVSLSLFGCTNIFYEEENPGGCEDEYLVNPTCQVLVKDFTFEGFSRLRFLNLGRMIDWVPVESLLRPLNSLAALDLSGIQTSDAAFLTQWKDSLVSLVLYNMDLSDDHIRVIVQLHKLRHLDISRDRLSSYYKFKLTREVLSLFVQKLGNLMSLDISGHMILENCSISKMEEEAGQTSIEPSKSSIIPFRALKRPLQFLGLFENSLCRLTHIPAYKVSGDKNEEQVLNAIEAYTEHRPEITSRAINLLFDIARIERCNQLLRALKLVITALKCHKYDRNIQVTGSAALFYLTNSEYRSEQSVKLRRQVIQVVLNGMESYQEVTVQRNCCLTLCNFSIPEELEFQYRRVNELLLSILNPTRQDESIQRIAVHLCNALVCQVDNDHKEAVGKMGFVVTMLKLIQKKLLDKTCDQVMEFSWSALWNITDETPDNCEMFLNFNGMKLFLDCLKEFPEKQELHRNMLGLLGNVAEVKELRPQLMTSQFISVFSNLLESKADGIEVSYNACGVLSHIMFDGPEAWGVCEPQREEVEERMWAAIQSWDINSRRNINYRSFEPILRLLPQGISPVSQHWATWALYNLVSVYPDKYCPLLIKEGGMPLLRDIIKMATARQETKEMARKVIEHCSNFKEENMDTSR
Sequence of ZEB2 (O60315 whole entry, looked up): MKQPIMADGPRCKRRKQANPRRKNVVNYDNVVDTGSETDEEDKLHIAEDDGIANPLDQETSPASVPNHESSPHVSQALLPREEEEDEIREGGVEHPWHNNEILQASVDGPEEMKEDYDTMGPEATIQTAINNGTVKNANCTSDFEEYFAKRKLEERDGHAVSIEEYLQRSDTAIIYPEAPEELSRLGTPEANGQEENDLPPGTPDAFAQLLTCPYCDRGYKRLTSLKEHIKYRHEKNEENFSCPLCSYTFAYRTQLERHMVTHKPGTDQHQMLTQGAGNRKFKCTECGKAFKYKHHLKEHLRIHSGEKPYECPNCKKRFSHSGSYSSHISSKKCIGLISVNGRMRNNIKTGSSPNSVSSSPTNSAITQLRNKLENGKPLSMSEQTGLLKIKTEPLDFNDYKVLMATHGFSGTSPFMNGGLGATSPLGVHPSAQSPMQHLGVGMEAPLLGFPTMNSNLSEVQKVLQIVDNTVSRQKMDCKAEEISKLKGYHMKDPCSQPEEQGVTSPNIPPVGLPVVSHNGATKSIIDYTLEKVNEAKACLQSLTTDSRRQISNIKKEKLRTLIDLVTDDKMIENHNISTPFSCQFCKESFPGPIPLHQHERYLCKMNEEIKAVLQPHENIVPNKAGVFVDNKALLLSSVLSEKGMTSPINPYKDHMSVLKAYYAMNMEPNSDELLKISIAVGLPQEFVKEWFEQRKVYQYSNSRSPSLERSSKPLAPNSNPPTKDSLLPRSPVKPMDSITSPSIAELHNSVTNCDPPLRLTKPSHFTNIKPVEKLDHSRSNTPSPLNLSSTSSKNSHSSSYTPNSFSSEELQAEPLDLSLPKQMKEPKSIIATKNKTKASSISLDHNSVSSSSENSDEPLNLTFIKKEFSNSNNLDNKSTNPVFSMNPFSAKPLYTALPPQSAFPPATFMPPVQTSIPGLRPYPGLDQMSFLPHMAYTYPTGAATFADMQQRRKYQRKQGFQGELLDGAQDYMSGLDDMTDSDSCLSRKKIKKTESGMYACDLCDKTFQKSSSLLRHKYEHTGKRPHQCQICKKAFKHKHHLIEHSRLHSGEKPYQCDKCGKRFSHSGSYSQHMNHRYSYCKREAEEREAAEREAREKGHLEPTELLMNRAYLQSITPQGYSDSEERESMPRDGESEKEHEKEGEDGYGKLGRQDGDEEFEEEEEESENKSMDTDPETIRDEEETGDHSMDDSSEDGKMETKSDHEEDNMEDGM
Sequence of ZFPL1 (O95159 whole entry, looked up): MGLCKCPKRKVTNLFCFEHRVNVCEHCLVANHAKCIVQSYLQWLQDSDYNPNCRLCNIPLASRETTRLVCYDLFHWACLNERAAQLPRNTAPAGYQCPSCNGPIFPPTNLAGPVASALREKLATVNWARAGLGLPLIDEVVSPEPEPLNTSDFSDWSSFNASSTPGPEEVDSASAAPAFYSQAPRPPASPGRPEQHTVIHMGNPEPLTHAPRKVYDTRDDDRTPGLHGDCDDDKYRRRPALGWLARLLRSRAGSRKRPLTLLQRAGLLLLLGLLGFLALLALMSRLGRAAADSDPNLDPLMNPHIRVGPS
Sequence of ZMAT2 (Q96NC0 whole entry, looked up): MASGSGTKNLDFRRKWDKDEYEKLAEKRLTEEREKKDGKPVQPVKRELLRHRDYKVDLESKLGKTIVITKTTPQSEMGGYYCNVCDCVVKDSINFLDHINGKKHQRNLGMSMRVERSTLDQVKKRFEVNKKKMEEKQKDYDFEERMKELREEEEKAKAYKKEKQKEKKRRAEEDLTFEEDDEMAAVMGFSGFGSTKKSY
Sequence of ZFAND5 (O76080 whole entry, looked up): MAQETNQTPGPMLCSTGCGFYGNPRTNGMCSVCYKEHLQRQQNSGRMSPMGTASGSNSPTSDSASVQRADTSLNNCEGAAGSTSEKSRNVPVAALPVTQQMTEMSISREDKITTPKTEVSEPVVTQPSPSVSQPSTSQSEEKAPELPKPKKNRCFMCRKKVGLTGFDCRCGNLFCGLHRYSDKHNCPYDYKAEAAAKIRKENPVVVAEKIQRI

Row | SMILES | log2 fold change (ZEB2) | log2 fold change (ZER1) | log2 fold change (ZFAND5) | log2 fold change (ZFAND6) | log2 fold change (ZFP91) | log2 fold change (ZFPL1) | log2 fold change (ZMAT2) | log2 fold change (ZMYM1) | log2 fold change (ZMYM3) | log2 fold change (ZNF143)
1 | NCC(=O)Nc1ccc(-n2nc(C(F)(F)F)cc2-c2ccc3c(ccc4ccccc43)c2)cc1 | -0.343 | 0.03 | 0.103 | 0.061 | 0.036 | 0.027 | 0.016 | 0.336 | 0.073 | -0.047
2 | Cc1cc(SCc2sc(-c3ccc(C(F)(F)F)cc3)nc2C)ccc1OCC(=O)O | 0.089 | 0.055 | -0.079 | -0.038 | 0.042 | 0.025 | -0.048 | 0.032 | -0.011 | 0.028
3 | Cn1cncc1[C@@](N)(c1ccc(Cl)cc1)c1ccc2c(c1)c(-c1cccc(Cl)c1)cc(=O)n2C [tipifarnib] | 0.045 | 0.111 | 0.031 | -0.09 | 0.149 | 0.008 | -0.058 | 0.01 | 0.027 | 0.037
4 | COc1cc2nc(-c3cc(F)ccc3O)nc(N[C@@H]3CNC[C@H]3C(C)(C)O)c2cc1OC | -0.018 | 0.048 | 0 | 0.017 | -0.095 | 0.099 | -0.028 | 0.004 | -0.045 | -0.19
5 | NC1(c2ccc(-c3nc4ccn5c(=O)[nH]nc5c4cc3-c3ccccc3)cc2)CCC1 | -0.127 | 0 | 0.019 | 0.056 | 0.144 | 0.058 | 0.043 | 0.215 | -0.036 | -0.023
6 | CN1CCN(CCOc2cc(OC3CCOCC3)c3c(Nc4c(Cl)ccc5c4OCO5)ncnc3c2)CC1 [saracatinib] | 0.008 | 0.013 | 0.08 | -0.035 | 0.036 | 0.016 | 0.026 | -0.024 | 0.098 | 0.094
7 | Cn1c2cc(S(C)=O)sc2c2cnn(Cc3cccc(N)c3)c(=O)c21 (stereo not given) | 0.098 | 0.019 | 0.022 | -0.003 | 0.099 | -0.031 | -0.034 | -0.014 | -0.023 | -0.003
8 | CNC(=O)c1ccc(Nc2ncc(C(F)(F)F)c(NCc3nccnc3N(C)S(C)(=O)=O)n2)cc1 [defactinib] | 0.019 | 0.027 | 0.085 | -0.045 | 0.054 | -0.083 | -0.014 | 0.558 (active) | -0.013 | -0.171
9 | Cc1ccc(NC(=O)c2cccc(N(C)C)c2)cc1NC(=O)c1ccc(O)cc1 | 0.071 | -0.059 | 0.034 | 0.026 | 0.036 | 0.094 | 0 | 0.051 | 0.056 | 0.023
10 | CC(C)(O)CC(=O)NCCn1ccc2ncnc(Nc3ccc(Oc4cccc(C(F)(F)F)c4)c(Cl)c3)c21 | 0.034 | -0.104 | -0.019 | 0.015 | 0.065 | 0.04 | -0.016 | -0.01 | 0.084 | 0.028
11 | C#Cc1cccc(Nc2ncnc3cc(OCCOC)c(OCCOC)cc23)c1 [erlotinib] | 0.101 | 0.086 | -0.028 | 0.024 | -0.004 | -0.022 | -0.017 | 0.14 | 0.042 | 0.021
12 | NC(=O)c1ccc2nc(-c3ccc(Oc4ccc(Cl)cc4)cc3)[nH]c2c1 | 0.029 | -0.311 | -0.013 | 0.003 | 0.017 | 0.055 | 0.019 | -0.135 | -0.02 | 0.039
13 | Cc1ccc(Sc2cncc3sc(C(N)=O)cc23)cc1 | -0.012 | -0.085 | -0.047 | -0.01 | -0.025 | 0.008 | 0.113 | 0.061 | -0.07 | -0.042
14 | C=CC(=O)N1CCC[C@@H](n2nc(-c3ccc(Oc4ccccc4)cc3)c3c(N)ncnc32)C1 [ibrutinib] | 0.029 | 0.001 | 0.03 | 0.006 | 0 | 0.087 | 0.025 | 0.066 | 0.03 | 0.01
15 | CC(C)N(C[C@H]1O[C@@H](n2cnc3c(N)ncnc32)[C@H](O)[C@@H]1O)[C@H]1C[C@@H](CCc2nc3cc(C(C)(C)C)ccc3[nH]2)C1 [pinometostat] | 0.06 | 0.098 | -0.047 | -0.048 | 0.136 | -0.11 | -0.037 | 0.001 | -0.011 | 0.014
16 | CN1CCN(c2nc(C3=C(c4c[nH]c5ccccc45)C(=O)NC3=O)c3ccccc3n2)CC1 [sotrastaurin] | -0.056 | 0.078 | 0.11 | 0.13 | 0.105 | 0.003 | -0.088 | 0.027 | 0.027 | -0.031
17 | Cc1ccc(NC(=O)c2ccc(CN3CC[C@H](N(C)C)C3)c(C(F)(F)F)c2)cc1Nc1nccc(-c2cncnc2)n1 [bafetinib] | -0.017 | -0.055 | -0.022 | -0.013 | 0.191 | -0.022 | -0.053 | -0.028 | -0.061 | -0.089
18 | CC(C)C[C@@H](C=O)NC(=O)[C@H](CC(C)C)NC(=O)[C@H](CC(C)C)NC(=O)OCc1ccccc1 | 0.131 | 0.039 | 0.007 | 0.119 | 0 | 0.038 | 0.049 | 0.006 | 0.09 | -0.119
19 | CNC(=O)c1ccccc1Nc1nc(Nc2ccc(N3CCOCC3)cc2OC)ncc1Cl | -0.07 | -0.164 | -0.141 | -0.015 | -0.016 | 0.061 | -0.018 | -0.082 | 0 | -0.084
20 | COC(=O)[C@H](CCSC)NC(=O)c1ccc(NC[C@@H](N)CS)cc1-c1ccccc1 | -0.382 | 0.035 | 0.1 | 0.061 | 0.064 | -0.007 | 0.019 | 0.026 | 0.035 | 0.013
21 | C[C@@H](Oc1cc(-c2cnn(C3CCNCC3)c2)cnc1N)c1c(Cl)ccc(F)c1Cl [crizotinib] | -0.141 | 0.084 | -0.085 | -0.041 | 0 | 0.107 | 0.098 | -0.017 | 0.04 | -0.06
22 | O=C(O)c1ccc2c(c1)nc(Nc1cccc(Cl)c1)c1ccncc12 [silmitasertib] | -0.001 | 0.028 | -0.03 | -0.018 | 0.086 | 0.003 | 0.028 | 0.255 | -0.012 | 0.023
23 | COc1cccc2cc(-c3nc([C@H]4CC[C@H](C(=O)O)CC4)n4ncnc(N)c34)[nH]c12 | 0.051 | 0.067 | 0.129 | 0.046 | -0.042 | -0.039 | 0.071 | -0.128 | 0.001 | 0.05
24 | CN1CCc2c(c3ccccc3n2Cc2ccc(C(=O)NO)cc2)C1 [Tubastatin A] | 0.181 | 0.048 | 0.285 (active) | 0.144 | 0.077 | -0.025 | 0.057 | 0.071 | -0.028 | -0.031
